The list is a sample of the results.
LmPK activator: boosts Leishmania mexicana pyruvate kinase activity; 290,000 tested, under 10 active; activity change, negative = inhibition, % at 57.5 µM; purified LmPK, Kinase-Glo ATP luminescence, 1 h; Q27686; calls by dose curve
Target sequence (Q27686 whole entry, looked up): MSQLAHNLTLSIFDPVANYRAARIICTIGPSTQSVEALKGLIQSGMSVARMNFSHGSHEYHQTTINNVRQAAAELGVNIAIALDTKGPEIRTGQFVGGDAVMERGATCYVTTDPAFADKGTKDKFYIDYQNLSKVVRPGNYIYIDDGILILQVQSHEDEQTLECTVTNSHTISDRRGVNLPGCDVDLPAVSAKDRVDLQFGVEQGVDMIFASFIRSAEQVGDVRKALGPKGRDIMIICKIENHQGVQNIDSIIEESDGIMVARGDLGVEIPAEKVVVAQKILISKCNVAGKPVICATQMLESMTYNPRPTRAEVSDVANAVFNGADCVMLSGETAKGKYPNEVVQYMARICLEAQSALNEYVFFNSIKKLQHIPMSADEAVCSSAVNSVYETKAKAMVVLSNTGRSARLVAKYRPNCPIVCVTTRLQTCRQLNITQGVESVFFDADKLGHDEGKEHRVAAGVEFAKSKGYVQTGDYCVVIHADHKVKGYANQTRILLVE
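Purified LmPK (0.1 nM) converted ADP (0.1 mM, ~10-fold below Km) plus PEP (0.5 mM, at Km) to ATP over 1 h at room temperature in pH 7.2 imidazole buffer. Generated ATP was read by luciferase luminescence.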
Starred values were filed as active, the others as inactive; [ ] = dose if it differs, or a comment.

SMILES | LmPK activator
COc1ccc(-c2nc3nc(C)cc(C)n3n2)cc1 | -34
CCNC(=O)NC(=O)COC(=O)c1ccccc1SCC(=O)NC(=O)NCC | -34
CCCc1nc2ccccc2c(=O)n1/N=C/c1c(C)[nH]n(-c2ccc(C)cc2)c1=O | -47
Cc1ccc(S(=O)(=O)N2C(=O)[C@@H]3Cc4ccccc4CN3C2=O)cc1 | -36
N#Cc1c(Cl)nsc1NN | -41
O=C(NNc1cc(Br)c(O)c(Br)c1)c1ccccc1 | -38
C=CCc1c(C)[nH]c2c(OC)cccc2c1=S | -74
Cc1ccnc(NC(=O)Nc2cccc(F)c2)c1 | -39
Cc1cc(NC(=O)c2ccc(Br)o2)ccc1NC(=O)c1ccco1 | -42
C=CC[n+]1ccc(/C=C2\C=Cc3cc(C)ccc3N2CC)c2ccccc21 | -39
CS/C(Nc1cc(Cl)ccc1Cl)=C(/C#N)C(=O)c1ccco1 | -95
CSc1ccc(/C=C/C(=O)c2c(O)cc(C)oc2=O)cc1 | -30
Cc1ccc(-n2c(CCc3ccccc3)n[nH]c2=S)cc1C | -82
Cn1cccc1C(=O)C(=O)Nc1ccccc1 | -95
COCCCn1c(=S)[nH]c2sc3c(c2c1=O)CCCS3 | -40
O=C(NC(=S)N1CCOCC1)c1cc2ccccc2o1 | -31
[O-][n+]1c2ccccc2[n+]([O-])c2cc(O)ccc21 | -38
COc1cc(N2C(=O)C=CC2=O)c(OC)cc1Cl | -61
C/C(=N/NC(=O)c1ccoc1C)c1ccc(NC(=O)c2ccncc2)cc1 | -39
C=CCSc1nnc2c(n1)OC=Nc1ccccc1-2 | -60
C/C(=N/OC(=O)c1ccc(C(F)(F)F)cc1)c1oc(C)nc1C | -40
Cc1ccc(C(=O)/C=C/c2ccc3c(c2)OCO3)o1 | -43
CCCC(=O)Nc1cnc(NC(=O)c2cccc(F)c2)cc1C | -48
O=C(/C=C/c1ccc(O)c(O)c1)OC1C(O)CC(OC(=O)/C=C/c2ccc(O)c(O)c2)(C(=O)O)CC1O (centres undefined) | -72
Cc1[nH]n(-c2ccc([N+](=O)[O-])cc2)c(=O)c1C=NCCN1CCN(C(=O)c2cccc(F)c2)CC1 | -45
SMILES | LmPK activator
Cc1cc(C)c(Nc2cc(S(=O)(=O)O)c(N)c3c2C(=O)c2ccccc2C3=O)c(C)c1 | -54
COc1ccc(-c2cc(C(=O)Nc3cccc(O)c3)no2)cc1 | -30
Cc1ccc(SCc2cn3c(C)csc3n2)cc1 | -57
Cc1cc(N2CCOCC2)ccc1/C=C1/SC(=O)NC1=O | -84
CC(C(=O)O)c1ccc(N2Cc3ccccc3C2=O)cc1 (centres undefined) | -44
O=C(N/N=C/c1ccccc1OCC(=O)N1CCCC1)C(=O)Nc1ccccc1F | -51
Cc1ccc(C2CC2c2n[nH]c(=S)n2-c2cccc(Cl)c2)cc1 (centres undefined) | -47
CC(C)OCCCn1c(-c2ccc(Br)cc2)c[nH]c1=S | -64
CC1=C(C)Cc2c(OC(=O)c3ccccc3)ccc(OC(=O)c3ccccc3)c2C1 | 2
CC(C)c1cc2c(c(O)c1O)[C@@]13CCCC(C)(C)C1CC2OC3=O (some centres undefined) | -83
CCOc1ccc(-n2cc(-c3ccc(OC)c(OC)c3)[nH]c2=S)cc1 | -41[11.5 µM]
O=C(Nc1nc2cc3c(cc2s1)OCO3)C1=COCCO1 | -87
COc1ccc2nc(/N=C/c3c(C)[nH]n(-c4ccc(C)cc4)c3=O)sc2c1 | -81
O=C(N/N=C/c1ccc([N+](=O)[O-])cc1)c1[nH]ncc1Br | -39
CCCCc1ccc(NC(=O)C(C)CC)cc1 (centres undefined) | -48
Cc1ccc(C)c(-n2c(-c3csc(C)c3C)n[nH]c2=S)c1 | -79
COc1cccc(CSc2nc3ccncc3[nH]2)c1 | -69
Cc1ccc(C)c(-n2cc[nH]c2=S)c1 | -38
Cc1cc(C)n(C2=NS(=O)(=O)c3ccccc32)n1 | -93
Cc1ccc(C)c2nc3sc(C(=O)O)cc3cc12 | -46
Cn1cccc1/C=N/NC(=O)c1ccn[nH]1 | -31
COc1cccc(Cc2n[nH]c(=S)n2Cc2ccco2)c1 | -45
O=C(O)C1Nc2c(O)cc(Cl)c([N+](=O)[O-])c2C2C=CCC12 (centres undefined) | -31
O=C(O)c1ccc(-n2cc(-c3cc4ccccc4oc3=O)[nH]c2=S)cc1 | -57
CC(C1CC2CCC1C2)n1c(-c2ccco2)n[nH]c1=S (centres undefined) | -78
SMILES | LmPK activator
O=c1nc(N/N=C/C=C/c2ccccc2)cn[nH]1 | -32
O=C(O)/C=C/c1cnn(-c2ccccc2)c1 | -53
Cc1nc(-c2ccc([N+](=O)[O-])cc2)sc1C(=O)O | -68
COc1ccc(N/N=C(C)/C(=N/O)C(=O)Nc2ccccc2)cc1 | -33
O=C(/C=C/Nc1ccc(Oc2ccccc2)cc1)c1ccco1 | -115
COc1cccc(/C=N/NC(=O)c2ccoc2C)c1 | -76
Cn1c2c(c(=O)[nH]c1=O)C(c1cccc(O)c1)C1=C(N2)c2ccccc2C1=O (centres undefined) | -39
O=C(O)CSc1ccc(NC(=O)Nc2ccccc2F)cc1 | -87
CCn1c(=O)c2c(n3c(=S)[nH]nc13)-c1ccccc1CC21CCCCC1 | -61
COc1cc(Cl)c(C)cc1NC(=O)COC(=O)c1cc[n+]([O-])cc1 | -81
CCc1c(C)c(C#N)c2[nH]c3ccccc3n2c1=S | -60
